Screening results deposited in PubChem BioAssay by several laboratories.
Sampled rows, rich in hits. Any-hit rate of the full collection: about 27%.
CYP2C19 activ: activators of human cytochrome P450 2C19 | 96,000 tested, under 10 active | recombinant CYP2C19, luciferin-H EGE luminescence; stronger effect = higher value; 0 = fully inhibited enzyme, 1 = untreated enzyme | activation factor at 5 µM | AID 1025;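 active = activation factor of at least 2 at 5 µM in the primary screen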
Target sequence (P33261 whole entry, looked up): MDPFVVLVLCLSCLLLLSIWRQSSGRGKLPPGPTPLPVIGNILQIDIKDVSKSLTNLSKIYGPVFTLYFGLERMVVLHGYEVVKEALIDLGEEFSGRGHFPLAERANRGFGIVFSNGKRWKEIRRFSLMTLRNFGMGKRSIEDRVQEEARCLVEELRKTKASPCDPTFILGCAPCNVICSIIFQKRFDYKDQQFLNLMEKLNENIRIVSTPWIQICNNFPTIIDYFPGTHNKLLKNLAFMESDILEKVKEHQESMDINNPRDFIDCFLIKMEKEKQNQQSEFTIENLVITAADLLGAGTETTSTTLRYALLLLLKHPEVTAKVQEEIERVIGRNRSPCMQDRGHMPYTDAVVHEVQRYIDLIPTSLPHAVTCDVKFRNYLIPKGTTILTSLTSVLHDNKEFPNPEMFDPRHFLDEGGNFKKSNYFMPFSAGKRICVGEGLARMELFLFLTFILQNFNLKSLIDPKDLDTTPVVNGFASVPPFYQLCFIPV
CYP2C9 inhib: blocks human cytochrome P450 2C9; P11712; CYP2C9 Supersomes, luciferin-H conversion, luminescence; inhibition, % at 5 µM; 96,000 tested, 20% active; AID 777;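 active = blocking of liver enzyme CYP2C9 beyond about 50% at 5 µM, limit read from the data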
Cav32 inh: blocks human Cav3.2 T-type calcium channel. O95180. Cav3.2-expressing cells, Fluo-4 calcium fluorescence FDSS; stronger effect = lower value. B-score at 10 µM. 100,000 tested, 4% active;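 active = single-dose well whose peak fluorescence ratio is a statistical outlier from its plate by either plate-standardised score or position-corrected B-score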
CYP2C19 inh: blocks human cytochrome P450 2C19; P33261; CYP2C19 Supersomes, luciferin-H EGE luminescence, 30 min; inhibition, % at 5 µM; 96,000 tested, 21% active;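 active = CYP2C19 inhibition above a set limit at 5 µM in the primary screen, cut at about 50% in these data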
CYP2C9 act: activators of human CYP2C9. P11712. recombinant CYP2C9, luciferin-H conversion, luminescence; stronger effect = higher value; factor 1 = untreated enzyme, 0 = blocked. activation factor at 5 µM. 96,000 tested, 1.4% active;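 active = activation factor of 2 or more for CYP2C9 at a 5 µM dose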
Each line names hits and unclear results; the compound was inactive in the other large screens.

COC(=O)C(NC(C)=O)(Nc1ccc(Br)cn1)C(F)(F)F (stereo unspecified)	CYP2C19 inh 82
CC1Cc2nc(SCC(=O)N3CCN(c4ccccc4)CC3)n(C)c(=O)c2S1 (stereo unspecified)	CYP2C9 inhib 70.9, CYP2C19 inh 66.9
Cc1cc2n(n1)C(c1ccccc1Cl)Nc1ccccc1-2 (stereo unspecified)	CYP2C9 inhib 75, CYP2C19 inh 86
CCOC(=O)CC(NC(=O)c1ccco1)c1ccc(OC)cc1 (stereo unspecified)	none
Cc1ccc(C(=O)C2=C(O)C(=O)N(c3ncccn3)C2c2cccc(Cl)c2)o1 (stereo unspecified)	none (no result: Cav32 inh)
Cc1cccc(OCCCSc2nc3ccccc3[nH]2)c1	Cav32 inh -8.1, CYP2C19 inh 77
O=C(/C=C/c1cccc([N+](=O)[O-])c1)NCCSc1ccccc1	Cav32 inh -3.7
O=C(NCc1cccs1)c1ccncc1	none
Cc1nnsc1NC(=O)OCc1ccc(C(C)(C)C)cc1	none
Clc1ccc(CO/N=C/c2c(-c3ccccc3)nc3n2CCS3)c(Cl)c1	CYP2C9 inhib 65
O=C1C(=O)N(CCCn2ccnc2)C(c2cccnc2)/C1=C(/O)c1ccc(F)cc1 (stereo unspecified)	CYP2C9 inhib 89
N=c1c2c(-c3ccccc3)c(-c3ccccc3)n(Cc3ccco3)c2ncn1CCN1CCOCC1	Cav32 inh -11
Clc1ccc(C2=NOC(c3nnc(-c4ccccc4)o3)C2)cc1 (stereo unspecified)	none (no result: CYP2C19 activ, CYP2C9 inhib, CYP2C19 inh, CYP2C9 act)
CCOC(=O)c1[nH]c(C)c(C(=O)Nc2cc(Cl)ccc2C)c1C	CYP2C9 act 2
CCOC(=O)Cn1cc(C(=O)c2ccco2)c2ccccc21	CYP2C9 inhib 84, CYP2C19 inh 81
Cc1ccc(NC(=O)C2CCCN(S(=O)(=O)c3cnc[nH]3)C2)cc1F (stereo unspecified)	CYP2C9 inhib 86.6, CYP2C19 inh 93.9
COC(=O)CNC(=O)c1c(-c2ccccc2Cl)noc1C	none
O=C(CCC1CCCC1)NC1CCCCC1	CYP2C19 inh 57
CCc1nc(C)cn1S(=O)(=O)c1ccc(Cl)c(Cl)c1Cl	CYP2C9 inhib 60, Cav32 inh -3.6, CYP2C19 inh 95
O=C(O)CCC(=O)NNC(=O)CCC(=O)NCc1ccccc1	none
CCCCCOc1ccc(NC(=O)C(=O)NCCCn2ccnc2)cc1	CYP2C9 inhib 83, CYP2C19 inh 89
Cc1ccc(S(=O)(=O)N2CCC(=O)N(CCOC(=O)Nc3ccc(F)cc3)CC2)cc1	none (no result: CYP2C19 activ, CYP2C9 inhib, CYP2C19 inh, CYP2C9 act)
Cc1ccc(CS(=O)(=O)CCC(=O)NCc2cccs2)cc1	none
Cc1ccc(SC(C)C(=O)NCC(C)C)cc1 (stereo unspecified)	none
C=CCN(CC=C)C(=S)Nc1ccccc1	none
COc1ccc(OCCCC(=O)NCc2ccco2)cc1	none
COc1cccc(OCCn2cc(C(=O)c3ccco3)c3ccccc32)c1	CYP2C9 inhib 98, CYP2C19 inh 86
CCn1c(SCC(=O)Nc2ccc(N(C)C)cc2)nnc1-c1cccc(C)c1	CYP2C9 inhib 86, CYP2C19 inh 73
COC(=O)c1c(NC(=O)c2ccco2)sc2c1CCC2	none
CCOC(=O)C1CCN(C(=O)CN(C)S(=O)(=O)c2cc(C)ccc2OC)CC1	CYP2C9 inhib 54
CCOC(=O)c1cnc(SC)nc1Sc1cc(Cl)ccc1Cl	none
O=C(NCc1cccnc1)c1cccn2c(=O)c3sccc3nc12	CYP2C19 inh 76
O=C(CN(Cc1ccco1)S(=O)(=O)c1cccs1)Nc1ccccc1C(F)(F)F	CYP2C9 inhib 79, CYP2C19 inh 90
CC1CCN(C(=O)c2scc3c2OCCO3)CC1	none
c1ccc(-n2nnnc2SCCCSc2nc3ccccc3s2)cc1	none
NC(=O)c1ccccc1N/C=C/C(=O)c1ccco1	CYP2C19 inh 60
COc1ccc(CNC(=O)c2cccc3c2C(=O)N(Cc2cccnc2)C3)cc1	CYP2C9 inhib 76, CYP2C19 inh 55
CC(NC(=O)C(c1ccccc1)c1ccccc1)C(=O)O (stereo unspecified)	none
Cc1onc(-c2ccccc2Cl)c1C(=O)Nc1ccccc1	none (no result: CYP2C19 activ, CYP2C9 inhib, CYP2C19 inh, CYP2C9 act)
COc1ccc(S(=O)(=O)N2CCCC2C(=O)Nc2ccc(C)cc2)cc1 (stereo unspecified)	CYP2C9 inhib 54, CYP2C19 inh 76
O=C(CSCc1ccc(F)cc1)NCc1ccco1	CYP2C19 inh 70
CC1=C([N+](=O)[O-])C(c2cccc(Br)c2)C2=C(N1)c1ccccc1C2=O (stereo unspecified)	CYP2C9 inhib 98.3, CYP2C19 inh 87.6
COC(=O)CNc1c(-c2ccccc2)nc2ccc(Br)cn12	CYP2C9 inhib 77, CYP2C19 inh 69
O=C1CC(c2ccc3c(c2)OCO3)c2cc3c(cc2N1)OCCO3 (stereo unspecified)	CYP2C9 inhib 91, CYP2C19 inh 78
COc1cc(Cn2c(N)c(C#N)c3nc4ccccc4nc32)cc(OC)c1	CYP2C9 inhib 56.0 (no result: Cav32 inh)
COc1ccccc1CNC(=O)COC(=O)c1ccc(NC(N)=O)cc1	none
C=CCn1c(=O)c2c3c(sc2n2c(Nc4ccccc4)nnc12)CCCC3	none
C=CCOC(=O)Nc1ccc(Cl)cc1NC(=O)OCC=C	CYP2C9 inhib 65, CYP2C19 inh 93
CCC(c1nnnn1Cc1ccco1)N1CCN(c2cc(Cl)ccc2C)CC1 (stereo unspecified)	CYP2C9 inhib 59, Cav32 inh -5.8
COc1cc2c(cc1OC)CN(Cc1nc3ccsc3c(=O)[nH]1)CC2	none
CCOC(=O)c1c(-n2c(C)cc(C=O)c2C)sc2c1CCCC2	CYP2C9 inhib 61
Cc1nnc(SCC(=O)N(Cc2ccccc2)C(C)C)n1-c1ccccc1	none
CN(C)c1ccc(C2C=C(c3ccc(Cl)cc3OC(F)F)Nc3ncnn32)cc1 (stereo unspecified)	CYP2C9 inhib 93.5, Cav32 inh -5.93, CYP2C19 inh 98.8
CCOC(=O)CC1=C(C(=O)OCC)C(c2ccncc2)C(C#N)=C(N)O1 (stereo unspecified)	CYP2C9 inhib 59.2, CYP2C19 inh 78.9
COC(=O)c1sc(NC(=O)C(C)C)c(C(=O)OC)c1C	CYP2C19 inh 53
CCOC(=O)C1CCN(Cc2ccc(F)c(F)c2)CC1	none
Cc1nnc(SCC(=O)Nc2sc3c(c2C#N)CCCCC3)n1N	none
CCOC(=O)C1=C(C)N(Cc2ccccc2)C(=O)NC1c1ccccc1OS(=O)(=O)c1ccccc1[N+](=O)[O-] (stereo unspecified)	none (no result: CYP2C19 activ, CYP2C9 inhib, CYP2C19 inh, CYP2C9 act)
COC(=O)c1ccc(CSc2ncnc3ccccc23)o1	CYP2C19 inh 70
Cc1cc(N/C=C2\CCCCC2=O)no1	none
COc1ccc(-n2nc3cc(C)c(NC(=S)NC(=O)c4ccccc4C)cc3n2)cc1	none
CCOC(=O)c1c(NC(=O)CSc2nnc(CNc3ccc(F)cc3)o2)sc(C(C)=O)c1C	CYP2C9 inhib 94, CYP2C19 inh 89
CCn1c(SCC(=O)N2CCCc3ccccc32)nnc1-c1ccoc1C	none (no result: CYP2C19 activ, CYP2C9 inhib, CYP2C19 inh, CYP2C9 act)
CC(C)(C)c1ccc(S(=O)(=O)N2CCCC2C(=O)NC2=NCCS2)cc1 (stereo unspecified)	CYP2C9 inhib 76
CC1CN(S(=O)(=O)c2ccc(NC(=O)CCN3C(=O)c4ccccc4C3=O)cc2)CC(C)O1 (stereo unspecified)	CYP2C9 inhib 57 (no result: Cav32 inh)
